The values below come from paper PMC7862700, “An all-to-all approach to the identification of sequence-specific readers for epigenetic DNA modifications on cytosine”.

Holding throughout (experiment): DAPPL (digital affinity profiling via proximity ligation, sequencing); 10 mM Tris-HCl pH 7.5, 50 mM NaCl, 1 mM DTT, 4% glycerol, room temperature, 30 min; GST-TFs on glutathione beads, 16-mer random dsDNA library, 0.1% formaldehyde crosslink after washing; high values mean tight binding
Settings in all cases: protein: recombinant; tags: N-terminal GST; dsDNA, one strand shown

One test deals with T1, ERF (Homo sapiens, UniProt P50548 1-548).
T1 sequence: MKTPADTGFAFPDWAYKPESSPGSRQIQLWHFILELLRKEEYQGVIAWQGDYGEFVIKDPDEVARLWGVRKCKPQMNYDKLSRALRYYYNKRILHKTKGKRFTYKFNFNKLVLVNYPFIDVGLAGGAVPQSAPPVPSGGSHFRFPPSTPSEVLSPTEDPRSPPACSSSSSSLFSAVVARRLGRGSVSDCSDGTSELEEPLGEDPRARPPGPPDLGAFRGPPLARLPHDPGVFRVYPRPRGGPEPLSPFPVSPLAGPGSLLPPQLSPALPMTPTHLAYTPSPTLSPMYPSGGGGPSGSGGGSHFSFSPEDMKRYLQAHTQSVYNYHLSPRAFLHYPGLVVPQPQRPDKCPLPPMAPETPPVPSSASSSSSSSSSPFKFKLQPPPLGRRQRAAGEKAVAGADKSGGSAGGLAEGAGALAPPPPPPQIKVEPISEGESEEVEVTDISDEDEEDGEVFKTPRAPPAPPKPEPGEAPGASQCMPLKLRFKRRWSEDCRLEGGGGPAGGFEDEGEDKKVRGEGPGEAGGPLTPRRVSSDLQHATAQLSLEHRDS
The gist of the method: (§1)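 GST fusions of human transcription factors were expressed in yeast and captured with glutathione beads. Once given DNA barcodes and pooled alongside a tag-only sample, they were incubated for 30 min at room temperature with 200 nmole of a random double-stranded 16-mer DNA library in Tris/NaCl/DTT/glycerol buffer, then washed, crosslinked (0.1% formaldehyde), proximity-ligated, PCR-amplified and sequenced on an Illumina NextSeq500. The binding signal of each hexamer is its read frequency for a factor divided by its frequency for the tag-only sample.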

The target of the next test is T2, ETV3L (Homo sapiens, UniProt Q6ZN32 1-361).
T2 sequence: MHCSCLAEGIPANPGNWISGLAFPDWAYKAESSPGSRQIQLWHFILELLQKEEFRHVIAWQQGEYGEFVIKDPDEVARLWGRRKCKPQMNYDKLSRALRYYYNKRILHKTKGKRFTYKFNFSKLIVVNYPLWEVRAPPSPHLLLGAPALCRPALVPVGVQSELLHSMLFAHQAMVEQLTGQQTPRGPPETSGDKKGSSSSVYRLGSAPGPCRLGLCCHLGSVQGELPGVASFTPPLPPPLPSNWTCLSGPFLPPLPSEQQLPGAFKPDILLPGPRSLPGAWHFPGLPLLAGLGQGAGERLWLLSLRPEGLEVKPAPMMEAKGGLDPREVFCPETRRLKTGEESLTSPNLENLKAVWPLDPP
The gist of the method:
as §1

Another test deals with T3, ETS2 (Homo sapiens, UniProt P15036 1-469).
T3 sequence: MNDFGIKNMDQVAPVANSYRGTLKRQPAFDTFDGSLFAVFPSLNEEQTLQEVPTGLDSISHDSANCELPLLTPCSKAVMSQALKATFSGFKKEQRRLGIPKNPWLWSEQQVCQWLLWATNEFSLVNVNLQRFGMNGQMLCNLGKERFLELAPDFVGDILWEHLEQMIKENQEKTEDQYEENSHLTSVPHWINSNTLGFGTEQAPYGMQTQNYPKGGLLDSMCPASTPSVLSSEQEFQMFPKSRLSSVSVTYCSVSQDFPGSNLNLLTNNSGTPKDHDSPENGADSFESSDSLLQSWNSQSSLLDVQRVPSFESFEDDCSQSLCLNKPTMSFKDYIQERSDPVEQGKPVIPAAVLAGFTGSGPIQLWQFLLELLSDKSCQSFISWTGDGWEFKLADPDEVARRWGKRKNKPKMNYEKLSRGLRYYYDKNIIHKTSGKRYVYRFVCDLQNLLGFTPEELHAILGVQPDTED
The gist of the method: as §1

In the next test the target is T4, SPDEF (Homo sapiens, UniProt O95238 1-335).
T4 sequence: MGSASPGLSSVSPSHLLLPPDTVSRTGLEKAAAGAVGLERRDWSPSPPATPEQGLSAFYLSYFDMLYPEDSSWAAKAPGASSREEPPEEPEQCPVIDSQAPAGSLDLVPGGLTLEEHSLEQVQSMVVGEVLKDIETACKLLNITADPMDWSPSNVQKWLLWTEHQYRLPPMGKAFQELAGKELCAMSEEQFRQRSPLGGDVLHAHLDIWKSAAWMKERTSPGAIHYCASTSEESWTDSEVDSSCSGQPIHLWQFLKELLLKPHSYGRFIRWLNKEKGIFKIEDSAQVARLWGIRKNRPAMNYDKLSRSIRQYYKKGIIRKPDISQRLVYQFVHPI
In outline:
as §1

A further test addresses T5, ETV7 (Homo sapiens, UniProt Q9Y603 1-341).
T5 sequence: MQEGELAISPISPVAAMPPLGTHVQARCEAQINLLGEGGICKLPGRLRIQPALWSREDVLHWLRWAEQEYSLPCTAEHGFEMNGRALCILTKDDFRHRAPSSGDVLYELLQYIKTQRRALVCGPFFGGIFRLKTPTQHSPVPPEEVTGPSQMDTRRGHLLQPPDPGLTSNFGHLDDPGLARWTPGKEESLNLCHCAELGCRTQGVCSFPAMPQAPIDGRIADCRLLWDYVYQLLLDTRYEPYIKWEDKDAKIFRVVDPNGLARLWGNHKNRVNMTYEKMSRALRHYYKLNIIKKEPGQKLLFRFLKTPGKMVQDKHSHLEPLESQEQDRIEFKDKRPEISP
The gist of the method: as §1

In the next test the target is T6, ELF5 (Homo sapiens, UniProt Q9UKW6-2 1-255).
T6 sequence: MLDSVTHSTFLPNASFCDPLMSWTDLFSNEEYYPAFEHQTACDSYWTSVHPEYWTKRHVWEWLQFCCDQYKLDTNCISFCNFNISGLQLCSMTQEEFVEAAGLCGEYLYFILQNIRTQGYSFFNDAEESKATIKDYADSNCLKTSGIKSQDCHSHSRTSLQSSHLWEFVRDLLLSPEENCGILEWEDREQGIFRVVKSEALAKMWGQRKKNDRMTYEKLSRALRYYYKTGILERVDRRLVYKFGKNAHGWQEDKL
The gist of the method:
as §1

In the next test the target is T7, ETV3 (Homo sapiens, UniProt P41162-2 1-143).
T7 sequence: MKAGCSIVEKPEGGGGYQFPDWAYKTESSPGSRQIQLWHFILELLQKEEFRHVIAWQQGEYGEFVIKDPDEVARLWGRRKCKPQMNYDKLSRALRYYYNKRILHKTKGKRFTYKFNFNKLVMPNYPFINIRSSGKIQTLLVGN
The gist of the method: as §1

Another test has as its target ETV6 (Homo sapiens, UniProt P41212 1-452). In outline: as §1

ETV6, sequence (P41212 whole entry): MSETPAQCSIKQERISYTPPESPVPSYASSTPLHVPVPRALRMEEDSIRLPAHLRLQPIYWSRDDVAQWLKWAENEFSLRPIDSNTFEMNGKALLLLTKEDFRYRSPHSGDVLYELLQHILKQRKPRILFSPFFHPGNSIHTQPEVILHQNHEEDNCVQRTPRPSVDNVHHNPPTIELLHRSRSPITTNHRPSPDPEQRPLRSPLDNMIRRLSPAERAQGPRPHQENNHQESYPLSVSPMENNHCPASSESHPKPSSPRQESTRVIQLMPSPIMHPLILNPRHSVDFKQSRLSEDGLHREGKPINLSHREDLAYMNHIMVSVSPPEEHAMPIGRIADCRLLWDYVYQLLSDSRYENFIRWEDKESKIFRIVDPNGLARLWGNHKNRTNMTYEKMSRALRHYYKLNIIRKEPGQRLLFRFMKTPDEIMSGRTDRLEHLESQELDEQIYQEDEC

For TATCAG, the binding signal is 1.13 fold enrichment (6-mer frequency, TF over GST control) in the test with ERF; 1.11 fold enrichment (6-mer frequency, TF over GST control) with ETV3L; 1.15 fold enrichment (6-mer frequency, TF over GST control) in the test with ETS2; 1.26 fold enrichment (6-mer frequency, TF over GST control) with SPDEF; 1.07 fold enrichment (6-mer frequency, TF over GST control) in the test with ETV7; 1.06 fold enrichment (6-mer frequency, TF over GST control) with ELF5. Moreover, the binding signal is 1.12 fold enrichment (6-mer frequency, TF over GST control) in the test with ETV3 and 1.12 fold enrichment (6-mer frequency, TF over GST control) with ETV6.

Take ATTACG: the binding signal was 1.15 fold enrichment (6-mer frequency, TF over GST control) in the test with ERF; 1.15 fold enrichment (6-mer frequency, TF over GST control) with ETV3L; 1.29 fold enrichment (6-mer frequency, TF over GST control) with ETS2; 1.21 fold enrichment (6-mer frequency, TF over GST control) with SPDEF; 1.12 fold enrichment (6-mer frequency, TF over GST control) with ETV7; 1.12 fold enrichment (6-mer frequency, TF over GST control) with ELF5. Further, the binding signal in the test with ETV3 was 1.22 fold enrichment (6-mer frequency, TF over GST control); in the test with ETV6 it was 1.23 fold enrichment (6-mer frequency, TF over GST control).

For the sequence CTATAA, the binding signal was 1.29 fold enrichment (6-mer frequency, TF over GST control) with ERF; 1.14 fold enrichment (6-mer frequency, TF over GST control) with ETV3L; 1.28 fold enrichment (6-mer frequency, TF over GST control) in the test with ETS2; 1.34 fold enrichment (6-mer frequency, TF over GST control) with SPDEF; 1.22 fold enrichment (6-mer frequency, TF over GST control) with ETV7; 1.2 fold enrichment (6-mer frequency, TF over GST control) with ELF5. Besides, the binding signal in the test with ETV3 is 1.14 fold enrichment (6-mer frequency, TF over GST control); with ETV6, 1.16 fold enrichment (6-mer frequency, TF over GST control).

As to CGACCT, the binding signal was 1.47 fold enrichment (6-mer frequency, TF over GST control) with ERF; 1.75 fold enrichment (6-mer frequency, TF over GST control) with ETV3L; 1.41 fold enrichment (6-mer frequency, TF over GST control) with ETS2; 1.44 fold enrichment (6-mer frequency, TF over GST control) in the test with SPDEF; 1.54 fold enrichment (6-mer frequency, TF over GST control) with ETV7; 1.58 fold enrichment (6-mer frequency, TF over GST control) with ELF5. For the same sequence, the binding signal with ETV3 is 1.53 fold enrichment (6-mer frequency, TF over GST control); in the test with ETV6, 1.5 fold enrichment (6-mer frequency, TF over GST control).

For CCGCTA, the binding signal with ERF is 1.38 fold enrichment (6-mer frequency, TF over GST control); in the test with ETV3L it was 1.27 fold enrichment (6-mer frequency, TF over GST control); in the test with ETS2, 1.32 fold enrichment (6-mer frequency, TF over GST control); with SPDEF, 1.38 fold enrichment (6-mer frequency, TF over GST control); in the test with ETV7, 1.36 fold enrichment (6-mer frequency, TF over GST control); in the test with ELF5, 1.41 fold enrichment (6-mer frequency, TF over GST control). Besides, the binding signal with ETV3 was 1.34 fold enrichment (6-mer frequency, TF over GST control); in the test with ETV6, 1.4 fold enrichment (6-mer frequency, TF over GST control).

With TGAATG, the binding signal is 1.14 fold enrichment (6-mer frequency, TF over GST control) in the test with ERF; 1.2 fold enrichment (6-mer frequency, TF over GST control) in the test with ETV3L; 1.25 fold enrichment (6-mer frequency, TF over GST control) with ETS2; 1.28 fold enrichment (6-mer frequency, TF over GST control) with SPDEF; 1.21 fold enrichment (6-mer frequency, TF over GST control) with ETV7; 1.21 fold enrichment (6-mer frequency, TF over GST control) with ELF5. Besides, the binding signal was 1.2 fold enrichment (6-mer frequency, TF over GST control) with ETV3 and 1.22 fold enrichment (6-mer frequency, TF over GST control) with ETV6.

In the case of ATTGTC, the binding signal with ERF was 1.23 fold enrichment (6-mer frequency, TF over GST control); with ETV3L, 1.14 fold enrichment (6-mer frequency, TF over GST control); in the test with ETS2, 1.17 fold enrichment (6-mer frequency, TF over GST control); with SPDEF, 1.17 fold enrichment (6-mer frequency, TF over GST control); with ETV7, 1.23 fold enrichment (6-mer frequency, TF over GST control); with ELF5, 1.2 fold enrichment (6-mer frequency, TF over GST control). Also, the binding signal is 1.22 fold enrichment (6-mer frequency, TF over GST control) with ETV3 and 1.13 fold enrichment (6-mer frequency, TF over GST control) with ETV6.

Consider ATGGAC, for which the binding signal with ERF was 1.13 fold enrichment (6-mer frequency, TF over GST control); with ETV3L, 1.21 fold enrichment (6-mer frequency, TF over GST control); with ETS2 it was 1.24 fold enrichment (6-mer frequency, TF over GST control); in the test with SPDEF, 1.17 fold enrichment (6-mer frequency, TF over GST control); with ETV7, 1.02 fold enrichment (6-mer frequency, TF over GST control); with ELF5, 1.13 fold enrichment (6-mer frequency, TF over GST control). Also, the binding signal in the test with ETV3 is 1.2 fold enrichment (6-mer frequency, TF over GST control); with ETV6, 1.2 fold enrichment (6-mer frequency, TF over GST control).

In the case of TGCATC, the binding signal with ERF is 1.4 fold enrichment (6-mer frequency, TF over GST control); with ETV3L it was 1.34 fold enrichment (6-mer frequency, TF over GST control); with ETS2 it was 1.39 fold enrichment (6-mer frequency, TF over GST control); in the test with SPDEF, 1.88 fold enrichment (6-mer frequency, TF over GST control); with ETV7, 1.37 fold enrichment (6-mer frequency, TF over GST control); with ELF5, 1.35 fold enrichment (6-mer frequency, TF over GST control). Moreover, the binding signal was 1.29 fold enrichment (6-mer frequency, TF over GST control) with ETV3 and 1.33 fold enrichment (6-mer frequency, TF over GST control) with ETV6.
